Tested on: Vero E6 infected with SARS-CoV-2
Assay: inhibition of SARS-CoV-2 cytopathic effect; higher = more antiviral protection, active = above 15
Conditions: 48 h

Measured: inhibition of SARS-CoV-2 cytopathic effect

CC(C)(C)NCC(O)COc1cccc2c1CCC(=O)N2 (stereo not given) [carteolol]
inactive: 1 nM 2.16% | 8.33 nM 1.11% | 100 nM 0.54% | 833.33 nM 2.62% | 10000 nM -0.66%

COC(=O)c1ccccc1O [methyl-salicylate]
inactive: 1 nM 0.7% | 8.33 nM 2.86% | 100 nM 2.42% | 833.33 nM -0.42% | 10000 nM -3.74%

CCn1c(=O)/c(=C2\Sc3ccccc3N2C)s/c1=C\c1cccc[n+]1CC
inactive: 1 nM -0.41% | 8.33 nM 2.22% | 100 nM -0.82% | 833.33 nM -0.9% | 10000 nM -6.25%

CCCCCCCCCCCC1=C(O)C(=O)C=C(O)C1=O [embelin]
inactive: 1 nM 0.27% | 8.33 nM -0.22% | 100 nM -1.48% | 833.33 nM -2.76% | 10000 nM -6.88%

CCC/N=C1\S/C(=C\c2ccc(OC[C@H](O)CO)c(Cl)c2)C(=O)N1c1ccccc1C [ponesimod]
inactive: 1 nM -1.82% | 8.33 nM -0.6% | 100 nM -2.77% | 833.33 nM -2.51% | 10000 nM -0.58%

C[C@H]1O[C@@H](O[C@H]2CC[C@@]3(C)[C@H](CC[C@@H]4[C@@H]3C[C@@H](O)[C@]3(C)[C@@H](C5=CC(=O)OC5)CC[C@]43O)C2)C[C@H](O)[C@@H]1O[C@H]1C[C@H](O)[C@H](O[C@H]2C[C@H](O)[C@H](O[C@@H]3O[C@H](CO)[C@@H](O)[C@H](O)[C@H]3O)[C@@H](C)O2)[C@@H](C)O1 [deslanoside]
inactive: 1 nM -1.34% | 8.33 nM -4.74% | 100 nM -14.1% | 833.33 nM -18.9% | 10000 nM -20.6%

O=c1c(-c2ccccc2)c1-c1ccccc1 [diphencyprone]
inactive: 1 nM -0.95% | 8.33 nM 0.49% | 100 nM -1.61% | 833.33 nM -1.95% | 10000 nM 5.98%

COC(=O)[C@@H](N)CCCNC(=N)N[N+](=O)[O-]
inactive: 1 nM 0.94% | 8.33 nM -2.09% | 100 nM -1.83% | 833.33 nM -3.06% | 10000 nM -0.4%

C#Cc1cncc([C@@H]2CCCN2C)c1 [altinicline]
inactive: 1 nM -3.46% | 8.33 nM -2.16% | 100 nM -1.9% | 833.33 nM -2.32% | 10000 nM 0.92%

Source: the supplement of paper PMC13380429
